# Reference: PubChem BioAssay (NCI)
# About 79,000 compounds went through this panel and 15% of them were active in at least one assay; those are over-represented in the sample as a whole. Unmarked numbers belong to inactive results. Activity calls are given as the source filed them. Rule as the data show it: active = growth inhibition above about 70%; inactive = the rest.
# Tests used:
# [1] = NCI Yeast Anticancer Drug Screen. Data for the mec2-1 strain (AID 157); conditions: S. cerevisiae mec2-1 strain, active compounds read high
# Outline: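 Cells of the genetically defined mec2-1 yeast strain are incubated with test compound. Inhibition of growth is calculated against vehicle-treated controls.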
# [2] = NCI Yeast Anticancer Drug Screen. Data for the rad14 strain (AID 159);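 also: 0% = growth of vehicle-treated control cultures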; conditions: S. cerevisiae rad14 strain growth inhibition, active compounds read high
# Outline: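 Compound-treated yeast with a defined DNA-repair lesion; growth inhibition normalised to vehicle-treated cultures.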
# [3] = NCI Yeast Anticancer Drug Screen. Data for the sgs1 mgt1 strain (AID 161);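 also: 0% = growth of cultures given vehicle only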; conditions: S. cerevisiae sgs1 mgt1 strain, active compounds read high
# Outline: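 Test agents were incubated with a DNA-repair-mutant yeast strain. Growth was then read and compared against vehicle-treated controls.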
# [4] = NCI Yeast Anticancer Drug Screen. Data for the CLN2oe strain (AID 163);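 also: 0% = growth of vehicle-only control cultures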; conditions: S. cerevisiae CLN2oe strain, active compounds read high
# Outline: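 Strain altered in cell-cycle control, incubated with compound; growth compared to solvent-treated controls.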
# [5] = NCI Yeast Anticancer Drug Screen. Data for the cln2 rad14 strain (AID 165);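 also: 0% = growth equal to vehicle treated cultures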; conditions: S. cerevisiae cln2 rad14 strain, active compounds read high
# Outline: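 The screen exposed genetically defined yeast (cln2 rad14) to test compounds and scored growth inhibition relative to vehicle-treated controls.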
# [6] = NCI Yeast Anticancer Drug Screen. Data for the bub3 strain (AID 167); conditions: S. cerevisiae bub3 mutant strain, active compounds read high
# Outline: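 Growth of a checkpoint-deficient yeast mutant is measured after compound exposure. Values represent inhibition relative to vehicle.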
# [7] = NCI Yeast Anticancer Drug Screen. Data for the wt2 strain (AID 169);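 also: 0% = growth of vehicle-treated yeast cultures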; conditions: S. cerevisiae wt2 strain growth inhibition, active compounds read high
# Outline: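 Steps: yeast strain treated with compound; growth recorded; inhibition calculated relative to cultures given vehicle alone.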
# [8] = NCI Yeast Anticancer Drug Screen. Data for the mlh1 strain (AID 171);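 also: 0% = growth of vehicle-treated control cultures of the same strain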; conditions: S. cerevisiae mlh1 strain growth inhibition, active compounds read high
# Outline: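 Yeast screen: mutant strain plus compound, growth scored against vehicle control wells.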
# [9] = NCI Yeast Anticancer Drug Screen. Data for the sgs1 strain (AID 173);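 also: 0% = growth of vehicle-only control cultures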; conditions: S. cerevisiae sgs1 mutant, active compounds read high
# Outline: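 Inhibition of yeast growth served as the measure. The mutant strain was treated with each compound, and growth was normalised to cultures receiving vehicle alone.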
# [10] = NCI Yeast Anticancer Drug Screen. Data for the mlh1 rad18 strain (AID 175); conditions: S. cerevisiae mlh1 rad18 strain growth inhibition, active compounds read high
# Outline: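 Compound-treated yeast growth, normalised to vehicle controls. Strain bears defined DNA repair mutations.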
# [11] = NCI Yeast Anticancer Drug Screen. Data for the rad18 strain (AID 177); conditions: S. cerevisiae rad18 mutant growth inhibition, active compounds read high
# Outline: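 Inhibition values reflect reduced yeast growth compared with vehicle-treated controls, using a strain engineered with a DNA damage repair defect.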
# [12] = NCI Yeast Anticancer Drug Screen. Data for the rad52 strain (AID 147);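 also: 0% = growth of vehicle-treated control cultures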; conditions: S. cerevisiae rad52 mutant growth inhibition, active compounds read high
# Outline: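 Genetically altered yeast (DNA damage repair defect) treated with compound; inhibition calculated relative to vehicle.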
# [13] = NCI Yeast Anticancer Drug Screen. Data for the wt1 strain (AID 149);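 also: 0% = growth of vehicle-treated wt1 cultures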; conditions: S. cerevisiae wt1 strain (SPY 50644) growth inhibition, active compounds read high
# Outline: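 Readout: yeast growth inhibition, normalised to vehicle controls, in the wt1 strain exposed to test compounds.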
# [14] = NCI Yeast Anticancer Drug Screen. Data for the rad50EPP+ strain (AID 151);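 also: 0% = growth of vehicle-treated control cultures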; conditions: S. cerevisiae rad50 mutant strain, active compounds read high
# Outline: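 Strain rad50EPP+; compound exposure; % growth inhibition vs vehicle.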
# [15] = NCI Yeast Anticancer Drug Screen. Data for the mgt1 strain (AID 153); conditions: S. cerevisiae mgt1 mutant growth inhibition, active compounds read high
# Outline: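 Read-out: yeast growth inhibition vs vehicle control. Strain mgt1, drawn from a panel altered in DNA damage repair or cell cycle control.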
# [16] = NCI Yeast Anticancer Drug Screen. Data for the rad50 strain (AID 155);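 also: 0% = growth of vehicle-only cultures of the same strain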; conditions: S. cerevisiae rad50 strain growth inhibition, active compounds read high
# Outline: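 Compounds were tested on a yeast strain with an engineered DNA damage repair alteration; the reported value is growth inhibition normalised to vehicle treatment.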
# [17] = at 5.0 µM (retest, dose inferred, filed as 0.5)
# [18] = at 50.0 µM (retest, dose inferred, filed as 5.0)
smiles,measurement,setting,value
C[n+]1c(-c2ccc(/C=N/NC(=O)c3ccc(C(=O)N/N=C/c4ccc(-c5cn6ccccc6[n+]5C)cc4)cc3)cc2)cn2ccccc21,growth inhibition,[1]; [17],-7%
same,growth inhibition,[1]; at 11.0 µM,23%
same,growth inhibition,[1]; at 33.0 µM,41%
same,growth inhibition,[1]; [18],63%
same,growth inhibition,[1]; at 50.0 µM,49.4%
same,growth inhibition,[1]; at 100.0 µM,76% (active)
same,growth inhibition,[2]; at 1.2 µM,-1%
same,growth inhibition,[2]; at 3.7 µM,3%
same,growth inhibition,[2]; at 11.0 µM,15%
same,growth inhibition,[2]; at 33.0 µM,66%
same,growth inhibition,[2]; at 100.0 µM,60%
same,growth inhibition,[3]; [17],24%
same,growth inhibition,[3]; [18],62%
same,growth inhibition,[3]; at 50.0 µM,70.7% (active)
same,growth inhibition,[4]; at 1.2 µM,-2%
same,growth inhibition,[4]; at 3.7 µM,0%
same,growth inhibition,[4]; at 11.0 µM,13%
same,growth inhibition,[4]; at 33.0 µM,30%
same,growth inhibition,[4]; at 100.0 µM,38%
same,growth inhibition,[5]; [17],16%
same,growth inhibition,[5]; [18],78% (active)
same,growth inhibition,[5]; at 50.0 µM,51.4%
same,growth inhibition,[6]; at 1.2 µM,-5%
same,growth inhibition,[6]; at 3.7 µM,2%
same,growth inhibition,[6]; [17],-1%
same,growth inhibition,[6]; at 11.0 µM,13%
same,growth inhibition,[6]; at 33.0 µM,70% (active)
same,growth inhibition,[6]; [18],91% (active)
same,growth inhibition,[6]; at 50.0 µM,69.7%
same,growth inhibition,[6]; at 100.0 µM,76% (active)
same,growth inhibition,[7]; at 1.2 µM,13%
same,growth inhibition,[7]; at 3.7 µM,27%
same,growth inhibition,[7]; at 11.0 µM,63%
same,growth inhibition,[7]; at 33.0 µM,88% (active)
same,growth inhibition,[7]; at 100.0 µM,82% (active)
same,growth inhibition,[8]; at 1.2 µM,3%
same,growth inhibition,[8]; at 3.7 µM,11%
same,growth inhibition,[8]; at 11.0 µM,37%
same,growth inhibition,[8]; at 33.0 µM,69%
same,growth inhibition,[8]; at 100.0 µM,84% (active)
same,growth inhibition,[9]; at 1.2 µM,11%
same,growth inhibition,[9]; at 3.7 µM,22%
same,growth inhibition,[9]; at 11.0 µM,44%
same,growth inhibition,[9]; at 33.0 µM,74% (active)
same,growth inhibition,[9]; at 100.0 µM,81% (active)
same,growth inhibition,[10]; [17],50%
same,growth inhibition,[10]; [18],96% (active)
same,growth inhibition,[10]; at 50.0 µM,92% (active)
same,growth inhibition,[11]; at 1.2 µM,10%
same,growth inhibition,[11]; at 3.7 µM,17%
same,growth inhibition,[11]; at 11.0 µM,55%
same,growth inhibition,[11]; at 33.0 µM,55%
same,growth inhibition,[11]; at 100.0 µM,70% (active)
O=S(=O)(NNc1ccccc1)c1ccccc1,growth inhibition,[12]; at 1.2 µM,-1%
same,growth inhibition,[12]; at 3.7 µM,4%
same,growth inhibition,[12]; at 11.0 µM,15%
same,growth inhibition,[12]; at 33.0 µM,62%
same,growth inhibition,[12]; at 100.0 µM,97% (active)
same,growth inhibition,[13]; at 1.2 µM,-1%
same,growth inhibition,[13]; at 3.7 µM,-1%
same,growth inhibition,[13]; at 11.0 µM,4%
same,growth inhibition,[13]; at 33.0 µM,11%
same,growth inhibition,[13]; at 100.0 µM,45%
same,growth inhibition,[14]; at 1.2 µM,-1%
same,growth inhibition,[14]; at 3.7 µM,1%
same,growth inhibition,[14]; at 11.0 µM,14%
same,growth inhibition,[14]; at 33.0 µM,71% (active)
same,growth inhibition,[14]; at 100.0 µM,94% (active)
same,growth inhibition,[15]; at 1.2 µM,-3%
same,growth inhibition,[15]; at 3.7 µM,-1%
same,growth inhibition,[15]; at 11.0 µM,8%
same,growth inhibition,[15]; at 33.0 µM,14%
same,growth inhibition,[15]; at 100.0 µM,82% (active)
same,growth inhibition,[16]; at 1.2 µM,4%
same,growth inhibition,[16]; at 3.7 µM,18%
same,growth inhibition,[16]; [17],-20%
same,growth inhibition,[16]; at 11.0 µM,27%
same,growth inhibition,[16]; at 33.0 µM,60%
same,growth inhibition,[16]; [18],16%
same,growth inhibition,[16]; at 50.0 µM,73.5% (active)
same,growth inhibition,[16]; at 100.0 µM,95% (active)
same,growth inhibition,[1]; at 1.2 µM,-6%
same,growth inhibition,[1]; at 3.7 µM,-5%
same,growth inhibition,[1]; [17],-12%
same,growth inhibition,[1]; at 11.0 µM,-3%
same,growth inhibition,[1]; at 33.0 µM,26%
same,growth inhibition,[1]; [18],15%
same,growth inhibition,[1]; at 50.0 µM,19.1%
same,growth inhibition,[1]; at 100.0 µM,92% (active)
same,growth inhibition,[2]; at 1.2 µM,-2%
same,growth inhibition,[2]; at 3.7 µM,3%
same,growth inhibition,[2]; at 11.0 µM,8%
same,growth inhibition,[2]; at 33.0 µM,18%
same,growth inhibition,[2]; at 100.0 µM,44%
same,growth inhibition,[3]; [17],0%
same,growth inhibition,[3]; [18],9%
same,growth inhibition,[3]; at 50.0 µM,36.6%
same,growth inhibition,[4]; at 1.2 µM,0%
same,growth inhibition,[4]; at 3.7 µM,-1%
same,growth inhibition,[4]; at 11.0 µM,5%
same,growth inhibition,[4]; at 33.0 µM,34%
same,growth inhibition,[4]; at 100.0 µM,85% (active)
same,growth inhibition,[5]; [17],-44%
same,growth inhibition,[5]; [18],-3%
same,growth inhibition,[5]; at 50.0 µM,16.1%
same,growth inhibition,[6]; at 1.2 µM,-4%
same,growth inhibition,[6]; at 3.7 µM,-7%
same,growth inhibition,[6]; [17],-4%
same,growth inhibition,[6]; at 11.0 µM,1%
same,growth inhibition,[6]; at 33.0 µM,45%
same,growth inhibition,[6]; [18],23%
same,growth inhibition,[6]; at 50.0 µM,11.7%
same,growth inhibition,[6]; at 100.0 µM,93% (active)
same,growth inhibition,[7]; at 1.2 µM,-2%
same,growth inhibition,[7]; at 3.7 µM,-1%
same,growth inhibition,[7]; at 11.0 µM,2%
same,growth inhibition,[7]; at 33.0 µM,16%
same,growth inhibition,[7]; at 100.0 µM,67%
same,growth inhibition,[8]; at 1.2 µM,-5%
same,growth inhibition,[8]; at 3.7 µM,-3%
same,growth inhibition,[8]; at 11.0 µM,-2%
same,growth inhibition,[8]; at 33.0 µM,14%
same,growth inhibition,[8]; at 100.0 µM,74% (active)
same,growth inhibition,[9]; at 1.2 µM,-1%
same,growth inhibition,[9]; at 3.7 µM,-1%
same,growth inhibition,[9]; at 11.0 µM,6%
same,growth inhibition,[9]; at 33.0 µM,34%
same,growth inhibition,[9]; at 100.0 µM,90% (active)
same,growth inhibition,[10]; [17],-25%
same,growth inhibition,[10]; [18],51%
same,growth inhibition,[10]; at 50.0 µM,54.5%
same,growth inhibition,[11]; at 1.2 µM,-1%
same,growth inhibition,[11]; at 3.7 µM,3%
same,growth inhibition,[11]; at 11.0 µM,22%
same,growth inhibition,[11]; at 33.0 µM,47%
same,growth inhibition,[11]; at 100.0 µM,91% (active)
